In the library only some 6.3% were active in any assay of this set; here they are far more common.
Mdm2 MdmX PPI: human Mdm2/MdmX binding inhibition. AID 485346. SaOS-2 split-luciferase Mdm2/MdmX complementation, luminescence. actives 3% (n = 330,000). inhibition, % at 8 µM;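 active = inhibition of at least 50% at 8 µM in the primary screen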
Target sequence (O15151 whole entry, looked up): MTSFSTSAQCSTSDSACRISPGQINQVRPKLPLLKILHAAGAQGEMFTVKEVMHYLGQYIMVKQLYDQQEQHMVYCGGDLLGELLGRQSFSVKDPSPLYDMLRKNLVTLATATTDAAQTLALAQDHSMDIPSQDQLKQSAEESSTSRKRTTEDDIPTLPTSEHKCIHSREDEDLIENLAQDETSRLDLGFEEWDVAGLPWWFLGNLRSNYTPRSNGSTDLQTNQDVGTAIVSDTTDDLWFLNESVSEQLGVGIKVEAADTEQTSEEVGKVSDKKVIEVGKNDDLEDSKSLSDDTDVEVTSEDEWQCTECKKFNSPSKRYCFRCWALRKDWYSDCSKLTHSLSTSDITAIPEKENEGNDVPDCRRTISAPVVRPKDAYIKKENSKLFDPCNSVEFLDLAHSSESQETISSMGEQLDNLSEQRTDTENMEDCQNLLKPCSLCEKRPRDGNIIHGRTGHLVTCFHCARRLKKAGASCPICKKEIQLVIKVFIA
Target sequence (Q00987 whole entry, looked up): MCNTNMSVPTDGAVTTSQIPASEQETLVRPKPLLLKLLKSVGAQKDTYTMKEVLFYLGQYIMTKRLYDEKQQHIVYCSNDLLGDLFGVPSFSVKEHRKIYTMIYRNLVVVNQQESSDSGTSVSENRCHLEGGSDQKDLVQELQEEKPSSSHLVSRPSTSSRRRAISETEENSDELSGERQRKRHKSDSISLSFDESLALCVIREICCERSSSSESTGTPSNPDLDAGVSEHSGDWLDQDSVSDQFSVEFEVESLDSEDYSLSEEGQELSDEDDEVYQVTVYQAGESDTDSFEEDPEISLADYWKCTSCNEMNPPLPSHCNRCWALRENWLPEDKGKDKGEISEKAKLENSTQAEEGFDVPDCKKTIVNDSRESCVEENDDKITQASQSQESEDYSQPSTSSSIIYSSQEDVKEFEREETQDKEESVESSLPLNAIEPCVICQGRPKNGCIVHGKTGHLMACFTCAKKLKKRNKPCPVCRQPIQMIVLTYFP
TIM10 inh: inhibits growth of TIM10 yeast strain; inhibition, % at 10 µM; AID 463195; S. cerevisiae TIM10 strain growth, BacTiter-Glo luminescence, 24 h; actives 1.4% (n = 330,000);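 active = inhibition of 40% or more at the single tested concentration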;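 note: wild-type TIM10 isogenic control strain grown at permissive 25 °C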
tim10-1 inh: tim10-1 yeast growth inhibition; S. cerevisiae tim10-1 ts strain growth, BacTiter-Glo, 24 h; inhibition, % at 20 µM; actives 2.2% (n = 330,000); AID 463190;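 active = inhibition of at least 40%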;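 note: mutant grown at 25 °C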
tim23-1 inh: growth inhibitors of tim23-1 mutant yeast | actives 1.3% (n = 330,000) | S. cerevisiae tim23-1 growth, BacTiter-Glo luminescence, 24 h | inhibition, % at 20 µM;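 active = growth inhibition of the mutant yeast at or above 50%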;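 note: temperature-sensitive mutant grown at 25 °C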
MPTP block: permeability transition pore inhibition | isolated mouse mitochondria, Ca2+ swelling absorbance, 30 min | inhibition, % at 10 µM | actives 1.4% (n = 360,000) | AID 602449;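 active = inhibition of 50% or more, scaled per plate between neutral and stimulator controls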
Mdm2 MdmX conf: human Mdm2/MdmX binding inhibition, confirmed; shares compounds with Mdm2 MdmX PPI; luminescent assay; inhibition, % at 8 µM; actives 55% (n = 10,000); AID 489028; in the data active = inhibition above about 40%
FLuc counter: full-length luciferase inhibition in Mdm2/MdmX counter-screen; shares compounds with Mdm2 MdmX PPI; SaOS-2 full-length luciferase counterscreen, luminescence; inhibition, % at 8 µM; actives 77% (n = 6,200);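 active = mean inhibition at 8 µM reaching about 37%, which flags the compound as non-specific, limit read from the data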;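 note: p53-null SaOS-2 cells with luciferase driven by a doxycycline-inducible promoter; compound on cells about two nights before reading with doxycycline added after day one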
Numbers stand for hits; . = inactive; / = not tested or not shown.

SMILES | Mdm2 MdmX PPI | TIM10 inh | tim10-1 inh | tim23-1 inh | MPTP block | Mdm2 MdmX conf | FLuc counter
COc1cc2c(=O)n(Cc3ccco3)c(=O)n(CC(=O)c3ccc(Br)cc3)c2cc1OC | . | . | . | . | . | / | /
Cc1cccc(NC(=S)N(CCCN2CCCC2)Cc2cccn2Cc2ccc(Cl)cc2)c1 | 54 | . | . | . | . | . | .
CC(=O)Nc1cccc(C(=O)/C=C/c2ccc(C)cc2)c1 | 57 | . | . | . | . | 52 | 54
COC(=O)c1cc(=O)nc2sccn12 | . | . | . | . | . | / | /
Cc1cccc(N2CCN(C(=O)c3c(-c4ccccc4Cl)noc3C)CC2)c1C | 59 | . | . | . | . | 76 | 71
COc1ccc(C(=O)c2ccc(N(C)C)cc2)c(OC)c1 | 62 | . | . | . | . | 48 | 37
CCN(CC)CCN1c2ccccc2Sc2ccccc21 | . | . | . | . | . | / | /
COc1cc(CNc2ncnc3c2ncn3[C@H]2CN(CCN3CCOCC3)C[C@@H](CO)O2)cc(OC)c1OC | / | / | / | / | . | / | /
COc1ccc(/C=N/NC(=S)Nc2cc(S(=O)(=O)N3CCOCC3)ccc2N2CCOCC2)cc1O | 51 | . | . | . | . | 45 | 83
CCC(=O)c1cn(CC(=O)Nc2ccc(F)cc2)c2ccccc12 | / | / | / | / | . | / | /
CCCCNc1c(-c2ccc(SC(C)CC)cc2)nc2cnccn12 (centres undefined) | 52 | . | . | . | . | . | /
CC1(C)CC2CC(C)(CN2C(=S)Nc2ccccc2)C1 (centres undefined) | . | . | . | . | . | / | /
Cc1ccc(S(=O)(=O)CNC(=S)c2cccc(C)c2)cc1 | . | . | . | . | . | / | /
COc1ccccc1C(=O)NNC(=S)Nc1ccccc1 | / | / | / | / | . | / | /
CC(NC(=O)/C(C#N)=C/c1ccco1)c1ccccc1 (centres undefined) | . | . | . | . | . | / | /
Cc1ccc(C(=O)COc2cc(O)c3c(=O)cc(-c4ccccc4)oc3c2)cc1 | 62 | . | . | . | . | . | /
CCn1nc(NC(=O)Cc2ccc(OC)cc2)c2cc3cc(C)ccc3nc21 | 62 | . | . | . | . | . | /
CCN(CC)CCCN=C1N[C@@H](c2cccc(C(F)(F)F)c2)C(C(=O)OC)=C(C)N1CC | 100 | . | . | . | . | 75 | .
O=C(NCc1cc2ccccc2[nH]1)C1CCC(=O)N(CC2CCCCC2)C1 (centres undefined) | / | / | / | / | . | / | /
O=C1CCCC[C@@H](CO)[C@H](O)C[C@H](c2ccccc2)O1 | / | / | / | / | . | / | /
O=C1N[C@@H](Cc2ccccc2)C(=O)N2[C@H]3Nc4ccccc4[C@@]3([C@]34C[C@H]5C(=O)N[C@@H](Cc6ccccc6)C(=O)N5[C@H]3Nc3ccccc34)C[C@@H]12 | 52.8 | . | . | . | / | . | /
CN(C)c1ncnc2c1ncn2C1OC(CO)C(O)C1O (centres undefined) | 76 | . | . | . | . | 43 | .
COc1ccc(C2=Nn3c(nnc3-c3ccccc3Cl)SC2)cc1OCC1CC1 | 73 | . | . | . | . | 57 | 45
CCCCNC(=O)c1sc(=S)n2c1[nH]c(=O)c1ccc(C(=O)NCCc3ccc(OC)c(OC)c3)cc12 | . | . | . | . | . | / | /
COC(=O)c1nc(-c2ccc(C)cc2)[nH]c1C(C)(C)C | / | / | / | / | . | / | /
SMILES | Mdm2 MdmX PPI | TIM10 inh | tim10-1 inh | tim23-1 inh | MPTP block | Mdm2 MdmX conf | FLuc counter
O=C(Nc1nc(-c2ccccn2)cs1)c1cc(Cl)ccc1[N+](=O)[O-] | 83 | . | . | . | . | 75 | .
CCCCN(C=O)c1c(CC)nc2c(OCc3ccc(S(C)(=O)=O)cc3)cccn12 | / | / | / | / | . | / | /
C=CCn1c(=NC(=O)c2sc3ccccc3c2Cl)sc2cc(S(N)(=O)=O)ccc21 | 68 | . | . | . | . | . | /
COc1ccccc1-c1cnc(C(O)c2ccc(F)c(F)c2)[nH]1 (centres undefined) | / | / | / | / | . | / | /
Cn1cc(/C=N/NC(=O)c2cccc([N+](=O)[O-])c2)c2ccccc21 | 61 | . | . | . | . | . | /
COc1cccc(-c2cc(CNC(=O)[C@H]3O[C@@H](n4ccc(N)nc4=O)[C@H](O)[C@@H]3O)no2)c1 | / | / | / | / | . | / | /
COc1cc(CNC(C)c2ccccc2)cc(Cl)c1OCC(=O)Nc1ccccc1 (centres undefined) | 68 | . | . | . | . | 56 | 51
CCCCCCCC[n+]1cccc(C(=O)N(CC)CC)c1 | . | . | . | . | . | / | /
CCCC(=O)Nc1ccc2nc(SCC(=O)Nc3ccc(N4CCOCC4)c(Cl)c3)sc2c1 | . | . | . | . | . | / | /
CN1C(=O)/C(=C/c2cn(CC(=O)N3CCCCC3)c3ccccc23)c2ccccc21 | 52 | . | . | . | / | . | /
CC(C)(C)c1ccc(-c2noc(CCC(=O)Nc3cccnc3)n2)cc1 | 54.8 | . | . | . | . | 53.0 | .
COc1ccc(C(=O)N2CCC2(C)C(=O)O)cc1C(F)(F)F (centres undefined) | / | / | / | / | . | / | /
Cc1ccc(N2C(=O)c3cccc4c(N5CCN(C)CC5)ccc(c34)C2=O)c2cccnc12 | 66 | . | . | . | / | 65 | 57
CCOC(=O)c1cnc(SCC(=O)Nc2cc(C(F)(F)F)ccc2N2CCOCC2)nc1N | 55 | . | . | . | . | . | /
CCCCCCc1cc2cc(/C(N)=N/NC(=O)c3ccncc3)c(=O)oc2cc1O | 65 | . | . | . | . | . | /
Nc1ncn([C@@H]2O[C@H](CO)[C@@H](O)[C@H]2O)c(=O)n1 | 52 | . | . | . | . | 50 | 59
CCOC(=O)c1sc2nc(SC)nc(-c3ccc(Cl)cc3)c2c1N | 60 | . | . | . | . | . | /
O=C(CSc1nc2ccccc2c(=O)n1CCCN1CCOCC1)Nc1ccc(F)c(Cl)c1 | 52.4 | . | . | . | . | . | /
O=C(CCc1ccccc1)NCC(c1ccco1)N1CCc2ccccc21 (centres undefined) | 53 | . | . | . | . | 76 | 66
O=C(OCc1cn([C@H]2CN(C(=O)C3CCCCC3)[C@@H](c3ccccc3)C[C@@H]2O)nn1)c1ccccc1 | / | / | / | / | . | / | /
O=C(NC(=S)Nc1ccccc1OC(F)F)c1ccc2c(c1)OCO2 | . | . | . | . | . | / | /
O=C(COc1ccc(Cl)cc1)Nc1ccccc1C(=O)NCc1ccco1 | 73 | . | . | . | . | . | /
Cn1cc([C@]2(O)C(=O)Nc3c(F)cccc32)c2ccccc21 | / | / | / | / | . | / | /
COc1c(Cl)cnn(-c2ccccc2)c1=O | . | . | . | . | . | / | /

Screening results (PubChem)
